This passage reports outcome and AC50 results from PubChem BioAssay (EPA / NIEHS).

The source made the active and inactive calls. How the source made its calls: active means hit-call score of the fitted dose curve at least 0.9, where 1 is the maximum; inactive means score below 0.9.

Read-out in experiment [1]: Interferon-gamma inducible Protein 10 (IP10), CXCL10 (gene 3627)
The experiment in a line: BSK_hDFCGF_IP10: BioMAP Diversity Plus: hDFCGF Assay for Interferon-gamma inducible Protein 10 (IP10) Biomarker Activity (AID 2283053). As to conditions: primary human foreskin fibroblasts; actives raise or lower the signal. In short, it runs like this: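 Primary human foreskin fibroblasts exposed to chemicals for 24 h. IP-10 measured by ELISA; changes fitted bidirectionally against DMSO baseline.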

Read-out in experiment [2]: Urokinase-type plasminogen activator receptor (uPAR), PLAUR (gene 5329)
The experiment in a line: BSK_CASM3C_uPAR: BioMAP Diversity Plus: CASM3C Assay for Urokinase-type plasminogen activator receptor (uPAR) Biomarker Activity (AID 2283054).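 Further: cell-surface uPAR protein level quantified by ELISA.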 As to conditions: primary human coronary artery smooth muscle cells; actives raise or lower the signal.

Read-out in experiment [3]: Vascular cell adhesion molecule 1 (VCAM1), VCAM1 (gene 7412)
The experiment in a line: BSK_CASM3C_VCAM1: BioMAP Diversity Plus: CASM3C Assay for Vascular cell adhesion molecule 1 (VCAM1) Biomarker Activity (AID 2283055).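 Further: VCAM-1 protein level quantified by ELISA on the cells.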 As to conditions: primary human coronary artery smooth muscle cells; actives raise or lower the signal.

Read-out in experiment [4]: Collagen III, COL3A1 (gene 1281)
The experiment in a line: BSK_hDFCGF_CollagenIII: BioMAP Diversity Plus: hDFCGF Assay for Collagen III Biomarker Activity (AID 2283056). Conditions: primary human foreskin fibroblasts; actives raise or lower the signal. The essentials: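 Cells: human foreskin fibroblasts, primary. Dosing followed by 24 h incubation, then ELISA for collagen III. Both increases and decreases scored relative to DMSO.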

Read-out in experiment [5]: Epidermal growth factor receptor (EGFR), EGFR (gene 1956)
The experiment in a line: BSK_hDFCGF_EGFR: BioMAP Diversity Plus: hDFCGF Assay for Epidermal growth factor receptor (EGFR) Biomarker Activity (AID 2283057). Conditions: primary human foreskin fibroblasts; actives raise or lower the signal. In short, it runs like this: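 Primary human foreskin fibroblasts (hDFCGF system), sampled 24 h after dosing; EGFR quantified by ELISA. Bidirectional fit relative to DMSO baseline; SRB total-protein staining in parallel cultures for cytotoxicity.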

Read-out in experiment [6]: Interleukin-8 (IL8), CXCL8 (gene 3576)
The experiment in a line: BSK_hDFCGF_IL8: BioMAP Diversity Plus: hDFCGF Assay for Interleukin-8 (IL8) Biomarker Activity (AID 2283058). Conditions: primary human foreskin fibroblasts; actives raise or lower the signal. The essentials:
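IL-8 levels from compound-treated primary human fibroblasts were read by ELISA at 24 h, with DMSO serving as baseline for bidirectional fitting.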

The nature of experiment [7]: BSK_hDFCGF_Proliferation: Cell Proliferation Assessment in the BioMAP Diversity Plus: hDFCGF Assay (AID 2283059).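 Further: curves fitted for both rise and fall of signal versus DMSO baseline.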 Conditions: primary human foreskin fibroblasts. In short, it runs like this: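 Primary human foreskin fibroblasts, sub-confluent; […]; 10% TCA fix, 0.1% SRB stain, A560 total protein. Gain/loss fitted bidirectionally vs DMSO control.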
Read-out in experiment [8]: Macrophage colony-stimulating factor (MCSF), CSF1 (gene 1435)
The experiment in a line: BSK_hDFCGF_MCSF: BioMAP Diversity Plus: hDFCGF Assay for Macrophage colony-stimulating factor (MCSF) Biomarker Activity (AID 2283060). Conditions: primary human foreskin fibroblasts; actives raise or lower the signal. In short, it runs like this:
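M-CSF levels, determined by ELISA, are taken at 24 h after dosing human skin fibroblasts. Responses in either direction are fitted with DMSO serving as the baseline.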

The nature of experiment [9]: BSK_hDFCGF_SRB: Viability Assessment in the BioMAP Diversity Plus: hDFCGF Assay (AID 2283061).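 Further: cells exposed to compound for 24 h before the read.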 As to conditions: primary human foreskin fibroblasts. In short, it runs like this: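 Cells were dosed with test chemical, cultured 24 h, fixed with 10% TCA, then stained with 0.1% SRB and read at 560 nm. The fibroblasts were human foreskin primary cells, and DMSO served as baseline.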

Read-out in experiment [10]: TIMP metallopeptidase inhibitor 1 (TIMP1), TIMP1 (gene 7076)
The experiment in a line: BSK_hDFCGF_TIMP1: BioMAP Diversity Plus: hDFCGF Assay for TIMP metallopeptidase inhibitor 1 (TIMP1) Biomarker Activity (AID 2283062). Conditions: primary human foreskin fibroblasts; actives raise or lower the signal. The essentials: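 Fibroblasts from human foreskin are treated with test chemical and harvested at 24 h. TIMP-1 is quantified by ELISA, and gain or loss of signal is scored against DMSO.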

Read-out in experiment [11]: Monokine induced gamma interferon (MIG), CXCL9 (gene 4283)
The experiment in a line: BSK_hDFCGF_MIG: BioMAP Diversity Plus: hDFCGF Assay for Monokine induced gamma interferon (MIG) Biomarker Activity (AID 2283063). As to conditions: primary human foreskin fibroblasts; actives raise or lower the signal. In short, it runs like this:
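MIG signal, determined by ELISA, reflects 24 h chemical exposure of human skin primary fibroblasts. DMSO serves as negative control and baseline.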

Read-out in experiment [12]: Matrix Metallopeptidase 1 (MMP1), MMP1 (gene 4312)
The experiment in a line: BSK_hDFCGF_MMP1: BioMAP Diversity Plus: hDFCGF Assay for Matrix Metallopeptidase 1 (MMP1) Biomarker Activity (AID 2283064). Conditions: primary human foreskin fibroblasts; actives raise or lower the signal. The essentials: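 Primary human foreskin fibroblasts in the hDFCGF system were dosed with test chemical, and MMP1 was measured by ELISA 24 h later. Values come from bidirectional curve fitting against the DMSO baseline.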

Read-out in experiment [13]: Plasminogen activator inhibitor-1 (PAI1), SERPINE1 (gene 5054)
The experiment in a line: BSK_hDFCGF_PAI1: BioMAP Diversity Plus: hDFCGF Assay for Plasminogen activator inhibitor-1 (PAI1) Biomarker Activity (AID 2283066). As to conditions: primary human foreskin fibroblasts; actives raise or lower the signal. In short, it runs like this:
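Human foreskin fibroblast primary cells, 24 h chemical exposure; PAI-1 measured by ELISA. Bidirectional fitting relative to DMSO; parallel cultures stained with SRB for total protein to flag overt cytotoxicity.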

Read-out in experiment [14]: Interferon-gamma inducible Protein 10 (IP10), CXCL10 (gene 3627)
The experiment in a line: BSK_KF3CT_IP10: BioMAP Diversity Plus: KF3CT Assay for Interferon-gamma inducible Protein 10 (IP10) Biomarker Activity (AID 2283068). Conditions: primary human keratinocytes with fibroblasts; actives raise or lower the signal. The essentials: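 In a primary skin co-culture of keratinocytes and fibroblasts, IP-10 is quantified by ELISA at 24 h after dosing. SRB staining of parallel wells monitors overt toxicity. Curves are fitted both directions against DMSO.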

Experiment [15] is described as follows: BSK_KF3CT_SRB: Viability Assessment in the BioMAP Diversity Plus: KF3CT Assay (AID 2283069).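 Further: total protein by sulforhodamine B staining as a cytotoxicity measure.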 Conditions: primary human keratinocytes with fibroblasts. The essentials:
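Human primary keratinocyte plus foreskin fibroblast co-culture exposed to chemicals for 24 h. Total protein measured by 0.1% sulforhodamine B staining after 10% TCA fixation, read at 560 nm; bidirectional fitting versus DMSO baseline.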

Read-out in experiment [16]: Interleukin-1 alpha (IL1a), IL1A (gene 3552)
The experiment in a line: BSK_KF3CT_IL1a: BioMAP Diversity Plus: KF3CT Assay for Interleukin-1 alpha (IL1a) Biomarker Activity (AID 2283070). As to conditions: primary human keratinocytes with fibroblasts; actives raise or lower the signal. The essentials:
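Human keratinocyte plus foreskin fibroblast primary co-culture, sampled 24 h after chemical dosing. IL-1a measured by ELISA; responses fitted bidirectionally against DMSO baseline (negative control), so gain or loss of signal both count.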

Read-out in experiment [17]: TIMP metallopeptidase inhibitor 2 (TIMP2), TIMP2 (gene 7077)
The experiment in a line: BSK_KF3CT_TIMP2: BioMAP Diversity Plus: KF3CT Assay for TIMP metallopeptidase inhibitor 2 (TIMP2) Biomarker Activity (AID 2283071). As to conditions: primary human keratinocytes with fibroblasts; actives raise or lower the signal. The essentials:
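Co-culture of human primary keratinocytes and foreskin fibroblasts, measured 24 h after chemical dosing. TIMP-2 quantified by ELISA and fitted in both directions relative to DMSO. Cytotoxicity checked in parallel cultures by SRB total-protein staining.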

Read-out in experiment [18]: Transforming growth factor beta 1 (TGFb1), TGFB1 (gene 7040)
The experiment in a line: BSK_KF3CT_TGFb1: BioMAP Diversity Plus: KF3CT Assay for Transforming growth factor beta 1 (TGFb1) Biomarker Activity (AID 2283072). Conditions: primary human keratinocytes with fibroblasts; actives raise or lower the signal. In short, it runs like this: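 Human keratinocyte/foreskin fibroblast co-culture; TGF-b1 measured by ELISA 24 h after dosing, fitted bidirectionally versus DMSO. Cytotoxicity checked in parallel cultures by total protein (SRB staining, 560 nm).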

Read-out in experiment [19]: Vascular cell adhesion molecule 1 (VCAM1), VCAM1 (gene 7412)
The experiment in a line: BSK_hDFCGF_VCAM1: BioMAP Diversity Plus: hDFCGF Assay for Vascular cell adhesion molecule 1 (VCAM1) Biomarker Activity (AID 2283065).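 On AC50: VCAM-1 protein level quantified by ELISA after 24 h chemical exposure.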 Conditions: primary human foreskin fibroblasts; actives raise or lower the signal. In short, it runs like this:
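Cells are dosed, cultured for 24 h, then VCAM-1 is quantified by ELISA; signal increases and decreases are both fitted relative to DMSO.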

As for `CCOC(=O)CC(=O)CCl`, the outcome in experiment [1], in [2], in [4], in experiment [5], in experiment [6] and in experiment [9] was inactive. In addition, the outcome in experiment [10], in experiment [12], in [13], in [14], in experiment [15] and in [17] was inactive. In addition, the outcome in experiment [18] was inactive. In addition, the AC50 – broadly, the concentration at which the activity in the assay is half-maximal – in experiment [3] is 20 µM (active); in experiment [7], 19 µM (active); in [8], 20 µM (active); in experiment [11] it was 20 µM (active); in experiment [16], 6.58 µM (active).

On to `c1ccc(-c2cccc(-c3ccccc3)c2)cc1`, for which the AC50 is 29.5 µM (active) in experiment [1]; 11.7 µM (active) in [4]; 11 µM (active) in [7]; 20 µM (active) in experiment [8]; 12.2 µM (active) in [9]; 20 µM (active) in experiment [10]. Moreover, the AC50 in [12] was 5.57 µM (active); in experiment [19] it was 12.4 µM (active); in experiment [13] it was 20 µM (active); in [16], 7.05 µM (active). The result in experiment [2], in [3], in experiment [5], in experiment [6], in experiment [11] and in experiment [14] was inactive. The outcome in experiment [15], in experiment [17] and in experiment [18] was inactive.

Consider `O=C(CCl)NCO`, for which the outcome in experiment [1], in experiment [2], in experiment [3], in experiment [4], in experiment [5] and in [6] was inactive. Besides, the outcome in experiment [7], in experiment [8], in [10], in experiment [11], in [12] and in experiment [19] was inactive. Also, the outcome in [13], in experiment [14], in experiment [15], in experiment [16], in experiment [17] and in experiment [18] was inactive.

On to `CCOP(=S)(OCC)SCS(=O)(=O)C(C)(C)C`, for which the outcome in [1], in experiment [2], in experiment [3], in experiment [4], in experiment [5] and in [6] was inactive. The result in [7], in [8], in experiment [10], in [11], in experiment [12] and in experiment [19] was inactive. The outcome in experiment [13], in experiment [14], in experiment [15], in [16], in experiment [17] and in experiment [18] was inactive.

Consider `Cc1cc(Cl)ccc1OC(C)C(=O)O` (stereo not given), for which the outcome in experiment [1], in experiment [2], in experiment [3], in experiment [4], in [5] and in [6] was inactive. Besides, the result in experiment [7], in experiment [8], in experiment [10], in experiment [11], in [12] and in experiment [13] was inactive. The outcome in experiment [14], in experiment [15], in experiment [16], in experiment [17] and in experiment [18] was inactive.

On to `OC(Cc1ccccc1Cl)(Cn1[nH]cnc1=S)C1(Cl)CC1` (stereo not given), for which the AC50 in experiment [1] is 29.5 µM (active); in experiment [2] it was 32.5 µM (active); in experiment [3], 36.3 µM (active); in [4], 9.86 µM (active); in [7] it was 35.2 µM (active); in experiment [8] it was 15 µM (active). The AC50 in experiment [11] is 33.3 µM (active); in [19] it was 17.8 µM (active); in experiment [17], 11.1 µM (active); in [18], 16.9 µM (active). Besides, the result in [5], in [6], in [10], in experiment [12], in experiment [13] and in experiment [14] was inactive. Further, the result in experiment [15] and in experiment [16] was inactive.

For the molecule `CC(C)N(C(=O)CCl)c1ccccc1`, the AC50 in experiment [1] is 3.13 µM (active); in experiment [2] it was 11 µM (active); in experiment [3], 4.39 µM (active); in experiment [4], 1.69 µM (active); in experiment [6], 13.3 µM (active); in experiment [7], 2.45 µM (active). The AC50 in experiment [8] was 6.59 µM (active); in experiment [10], 2.98 µM (active); in experiment [11], 3.85 µM (active); in experiment [12], 11.4 µM (active); in [13] it was 4.77 µM (active); in experiment [14] it was 20 µM (active). Besides, the values for the AC50 in [15], in experiment [17] and in experiment [18] were 27.1 µM (active), 14.2 µM (active) and 20 µM (active), respectively. Also, the outcome in experiment [5] and in experiment [16] was inactive.
